Measurements published in the supplement of paper PMC6555819.

Test system: VDR:RXRa (NR concentration 270 nM, RXRa partner concentration 90 nM)
Assay: PBM binding z-score (relative to random genomic background probes); higher = stronger binding; sequences stand for … in GC…GCGATTGACAGCGTAGAATGAAGG
Protocol: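 Protein-binding microarray (Agilent 4x180K custom design, double-stranded 60-nt probes: 5' GC cap, 34-nt variable region, 24-nt constant primer region; full probe sequence given). Purified or IVT nuclear receptor:RXRα heterodimers (3:1 NR:RXRα, mostly 270:90 nM) or homodimers were incubated for 1 h in PBS with 2% milk and no ligand, then detected with Alexa488 antibodies. Fluorescence from o1-orientation probes (~5 replicates averaged) was converted to z-scores against 500 random hg19 background probes. Variable regions are seed direct-repeat (DR0–DR5) sites, all their single-nucleotide variants and half-site ablations.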

Sequence | PBM binding z-score
ATCTCTAGGTAAAAGTTAAGTGAATCCCGAGGAT | -0.0664
AGAATGAGGTTATACGTAGATCAGGGAGGAAAGT | 1.33
ACTATTAGTTGACTAAGGGCAACCGATACGACGC | 1.29
CAAACTAGGTCAAAGGTCACAGTCGAGCCAACCA | 6.63
CATAGAGGGTCAGCTAGGCCAGAGTAGGGACGGC | 2.69
ACTTTTAGTTGACTTAGGGCAACCGATACGACGC | 0.839
TCTTGTAGATCAAGCAGGTTAAGAGAGCCTGAGT | 0.331
CGTCCAAGGTCAAAGGTCAGTGAAGAGATGACGG | 6.76
GTACCAAGGTGAATAGGTCGTTGACGAGTAGGCG | 0.987
GCATATAGGTAATACAAGGTTAAAGTCCGATTGT | 1.6
AGTCAAAGTTCAACTAGGTAACGTAAGATATGCT | 4.61
TTACCATGGTGAAAGGTCGTTGATGCACGCCTTG | 2.11
GCTTGCAGGCCATTTGGGTCACTCAATGACGGGC | 1.08
TCCCGGAGGACACGAAGGTCAGAGCTTTCCAGAG | 2.15
ACAGACACGTGATGAAGGTAACTCAGGCTATCAT | 0.0575
GCTAGCAGGCTATTTGGGTCACTCAATGACGGGC | 0.0221
AGAATGAGGTTATGATCAGGGAAACAGAATACAT | 1.11
CGACCAAGGTCAAGGTCAGTGAAAGAGACTCGAA | 4.82
ATCTCTAGATAAAGTTCAGTGAAAGATCGATAGA | 1.03
TGAATGAGGTTAAAGATCAGGGTACGTGGCGTCG | 2.38

Sequence | PBM binding z-score
CGATCTAGGTCATCCAGGACAGTGAATACATTGA | 4.67
ATATGTAGGTTAACGGTCATTCAGGTTGGTTCGC | 2.32
CGTCCAAGGTCATAGGATGTCAGTGAAGACAGAT | 4.77
TCTCGGAGAACACGAAGGTCAGAGCTTTCCAGAG | 0.885
TCTTGTAGATCAACAGGAGTTTAAGAAAGATCGA | 0.517
TCTCGGAGGATACGAAAGGTCAGAGCTCGACATC | 2.6
TCTGGTAGATCAATAGAGGTTAAGAAAGTGCGCT | 1.87
CCTGCTAGGTCATGGTCAGCTGATCTACAGTATG | 1.95
AGAACGATGGCAATGAGTTGATAGCACGGGTGGC | 0.528
CGTCCAAGGTGATAGGAGGTCAGTGAAGACAGAT | 3.08
CGAACTAGATCATCCAGGACAGTGAATACATTGA | 0.286
ATATGTAGGTTATCGGGCCATTCAGTTTGCGCAT | 1.14
AATACAGGGGCACTAGGCCAGAGTAGGTACGAAT | 0.171
CCGCGGAGGACAACAGGAGGTCAGAGCTGCCAGA | 1.8
ACTCAGAGGACAAAGGTCAGAGCTACGCCAGTGA | 3.62
ATCTCTAGGTAACGAAGTTCAGTGAATGCCGAAC | 2.56
ATCTCTAGGTAAGACTCAGTTCAGTGATGAACGC | 0.927
ACTAGCAGGCCTAGGGTCACTCAAGATTAGTCCG | 2.03
GCTTGTAGATCAAGGCTAAGAAAGACTAAGCTAA | -0.679
CGAACTAGGTCAAGGACATTGAATCTCCGCACGC | 1.73
